Our source for the growth values is PubChem BioAssay (NCI).

Assay in all cases: NCI-60 one-dose screen, 48 h (100 = growth as untreated, 0 = no growth, -100 = all killed)
Conditions in all cases: 10 µM unless noted

The subject of assay [1] is SN12C renal.
For assay [2], the system named is UO-31 renal.
Assay [3] concerns TK-10 renal.
Assay [4] concerns ACHN renal.
Assay [5] deals with CAKI-1 renal.
Assay [6] deals with A498 renal.
In assay [7] the test system is CCRF-CEM leukemia.
The subject of assay [8] is MOLT-4 leukemia.

Compounds without any hit were thinned out: in the full panel of roughly 83,000, 20% have a hit.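 Method: cells in 96-well plates; compound added at one concentration; 48 h incubation; percent growth measured; values under 10 scored active.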 A number with no mark means an inactive call. Active and inactive are the calls of the source.

In the case of `O=C(/C=C/c1cn(-c2ccccc2)nc1-c1cccc(Nc2ccnc3cc(Cl)ccc23)c1)c1ccc2c(c1)OCO2`, the growth in assay [1] is 117%; in assay [2], 84.8%; in assay [3] it was 123%; in assay [4], 105%; in assay [5] it was 100%; in assay [6], 92.3%. Besides, the growth in assay [7] is 17.2%.

On to `COc1ccc2cc(-c3nc(C)c(C(C)=O)c(-c4ccc(C)cc4)n3)ccc2c1`, for which the growth was 95.5% in assay [1]; 72.9% in assay [2]; 93.9% in assay [3]; 98.7% in assay [4]; 79.5% in assay [5]; 83% in assay [6]. In addition, the growth is 89.7% in assay [7] and 106% in assay [8].

Take `COc1cc(C2CC(c3ccc(Nc4ccnc5cc(Cl)ccc45)cc3)=NN2c2ccccc2)cc(OC)c1OC` (stereo unspecified): the growth is 76.3% in assay [1]; 57.8% in assay [2]; 89.8% in assay [3]; 77.1% in assay [4]; 48.2% in assay [5]; 61% in assay [6]. The growth is 47.5% in assay [7] and 62.3% in assay [8].

In the case of `Cc1ccc(-c2nc3ccccc3c(=O)n2/N=C/c2cccc3ccccc23)cc1`, the growth was 82.3% in assay [1]; 48.3% in assay [2]; 101% in assay [3]; 80.7% in assay [4]; 54.4% in assay [5]; 109% in assay [6]. In addition, the values for the growth in assay [7] and in assay [8] were 55.2% and 55.9%, respectively.

Regarding `Fc1ccc(-c2ccnc3nc(-c4ccncc4)nn23)cc1`, the growth in assay [1] is 110%; in assay [2], 84.5%; in assay [3], 96.6%; in assay [4], 104%; in assay [5], 92.1%; in assay [6], 83.8%. The growth in assay [7] is 110%; in assay [8], 94.9%.

With `Clc1ccc(Nc2ncnc3c2sc2ncccc23)c(Cl)c1`, the growth was 20.4% in assay [1]; -11.7% (active) in assay [2]; 59.6% in assay [3]; 9.32% (active) in assay [4]; 15.1% in assay [5]; 26.7% in assay [6]. The values for the growth in assay [7] and in assay [8] were 16.6% and 8.22% (active), respectively.

Take `Nc1ncnc2c1N=C(c1ccc(F)cc1)CC(c1sc(Cl)nc1Cl)N2` (stereo unspecified): the growth is 81.3% in assay [1]; 63.2% in assay [2]; 93.2% in assay [3]; 95.5% in assay [4]; 98% in assay [5]; 68.9% in assay [6]. Besides, in assay [7], the growth was 29.1%.

For `COc1ccc(C2CC(c3cccc(Nc4ccnc5cc(Cl)ccc45)c3)=NN2c2ccc(Cl)cc2)cc1` (stereo unspecified), the growth in assay [1] was 89.7%; in assay [2], 50.1%; in assay [3], 93.6%; in assay [4] it was 50.5%; in assay [5], 1.94% (active); in assay [6], 49.7%. Further, the growth in assay [7] was 53.5%.

Turning to `O=C(Nc1ccc(Oc2ccc(Nc3nc4ccccc4s3)cc2)cc1)Nc1ccc(Cl)c(C(F)(F)F)c1`, the growth in assay [1] is 1.99% (active); in assay [2], 14.1%; in assay [3], 12.6%; in assay [4], 3.09% (active); in assay [5], 12.4%; in assay [6], -18.3% (active). Besides, the growth was 5.88% (active) in assay [7] and 5.65% (active) in assay [8].

As for `COC(=O)C(C)NC1=C(Cl)C(=O)C(NC(C)C(=O)OC)=C(Cl)C1=O` (stereo unspecified), the growth in assay [1] was 99.5%; in assay [2], 89.8%; in assay [3], 121%; in assay [4], 106%; in assay [5], 103%; in assay [6], 89.3%. Besides, the growth in assay [7] is 96%; in assay [8], 93.5%.

Take `Cc1cc(C)c(C#N)c(SCC(=O)c2sc3c(C#N)c(C)cc(C)[n+]3c2[O-])n1`: the growth in assay [1] was 31.4%; in assay [2], 45.5%; in assay [3], 35.3%; in assay [4], 31%; in assay [5], -6.91% (active); in assay [6] it was -6.21% (active). Moreover, the growth was 9.64% (active) in assay [7] and 2.71% (active) in assay [8].

With `CC(C)(C)c1ccc(Cn2c(-c3nonc3N)nc3ccccc32)cc1`, the growth in assay [1] was 73.6%; in assay [2], 51.4%; in assay [3] it was 81.9%; in assay [4] it was 77.3%; in assay [5], 62.2%; in assay [6] it was 80.1%. Also, the growth in assay [7] is 46.7%; in assay [8], 62.6%.

For `Cc1ccc(S(=O)(=O)NC(CCC(=O)Nc2ccc(Cl)cc2)C(=O)Nc2ccc(Cl)cc2)cc1` (stereo unspecified), the growth in assay [1] is 39.8%; in assay [2] it was 38.2%; in assay [3] it was 25.7%; in assay [4] it was 30%; in assay [5] it was 41.9%; in assay [6], -0.58% (active). For the same compound, the growth in assay [7] was 4.45% (active); in assay [8], 10.7%.

In the case of `Cc1nc2ccc(Nc3nc(N4CCOCC4)nc(N4CCN(C)CC4)n3)cc2n1Cc1ccccc1`, the growth in assay [1] is 113%; in assay [2] it was 62.7%; in assay [3] it was 87.2%; in assay [4] it was 94.7%; in assay [5], 102%; in assay [6], 40.6%. Also, the growth in assay [7] was 79.9%.

`NC(=O)c1noc(C(=O)c2ccccc2)c1N`: the growth is 99.7% in assay [1]; 90.2% in assay [2]; 92.5% in assay [3]; 99.6% in assay [4]; 98.6% in assay [5]; 72% in assay [6]. In addition, the growth was 98.8% in assay [7] and 95.1% in assay [8].
